Screens from PubChem BioAssay.
TGFb SMAD3 inh: TGF-b pathway inhibition; HepG2 CAGA-GFP TGF-b/SMAD3 reporter, GFP fluorescence, 18 h; TGF-beta stimulated, 500 pg/mL final; Potency, µM (highest dose often 46.1 µM), for the others: at the top dose activity, negative = inhibition, hits mostly inhibitors; 410,000 tested, 1.2% active; further: potency means the concentration at half of the fitted maximal effect; on the % scale 0 is the no-effect control and ±100 the full control effect; nearly all actives have a fitted effect of over 65% in size
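HEPG2 CAGA-GFP, 1000 cells/well; 2 h settle, 37 C; cpd via pin tool; TGF-b 500 pg/mL final; 18 h, 37 C; GFP imaging ex488/em500-530; %Activity normalised to -TGF-b and +DMSO controls; CRC fit, curve class.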
ATXN2 expr inh: ATXN2 expression inhibition. HEK-293 ATXN2-luciferase reporter, luminescence, 24 h. Potency, µM (series often up to 57 µM), for inactives: at the highest dose activity change, negative = inhibition, usual class: inhibitors. 360,000 tested, 0.72% active. AID 1745845; further: potency means the concentration at half of the fitted maximal effect; on the % scale 0 is the no-effect control and ±100 the full control effect; nearly all actives have a fitted effect of over 55% in size
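ATXN2-luciferase reporter cells (luciferase flanked by upstream and downstream ATXN2 gene portions) were treated 24 h at 37 °C with compounds at up to 57 uM. SteadyGlo luminescence gave expression; GF-AFC fluorescence gave viability.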
DRD3 antagonist: antagonists of human D3 dopamine receptor; D3R cells, DiscoveRx beta-arrestin luminescence, antagonist mode; stronger effect = lower value; P35462; 360,000 tested, 2.5% active; AID 652054; max response, negative = inhibition, %; in the data active means max response below about -50%; inconclusive means no clear call, values can overlap the other calls; further: on the % scale 0 is the no-effect control and ±100 the full control effect
Target sequence (P35462 whole entry, looked up): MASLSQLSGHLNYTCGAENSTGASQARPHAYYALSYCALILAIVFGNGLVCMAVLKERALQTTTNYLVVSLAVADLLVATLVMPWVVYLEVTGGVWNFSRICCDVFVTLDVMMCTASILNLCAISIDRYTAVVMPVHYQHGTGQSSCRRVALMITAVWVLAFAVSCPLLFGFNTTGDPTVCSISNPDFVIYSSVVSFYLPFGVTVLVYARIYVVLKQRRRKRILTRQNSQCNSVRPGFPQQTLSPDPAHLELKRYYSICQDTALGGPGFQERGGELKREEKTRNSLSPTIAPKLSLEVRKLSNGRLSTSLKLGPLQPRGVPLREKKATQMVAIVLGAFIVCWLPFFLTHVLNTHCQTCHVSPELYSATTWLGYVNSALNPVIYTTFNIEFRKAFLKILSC
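Cells expressing the human receptor were seeded at 1500 cells/well, incubated overnight at 37 degrees C in 5% CO2, then exposed to library compounds with dopamine controls for 90 minutes at 37 degrees C before luminescent detection.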
HepG2 tox: counter-screen for TGF-b inhibitors: cytotoxicity in HepG2 cells | HepG2 CAGA-GFP viability, ATP luminescence, 18 h | Potency, µM (titrated, usually from 46.1 µM), for inactives: at the highest dose activity change, negative = cytotoxicity, usual class: cytotoxic | 410,000 tested, 0.76% active; further: potency means the concentration at half of the fitted maximal effect
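HepG2 CAGA-GFP cells (1000/well, DMEM with 1% FBS) received compound, then TGF-beta at 500 pg/mL final, and were incubated 18 hours at 37 degrees C. Viability was read by CellTiter-Glo luminescence. Media-only wells were set as complete cell-killing and DMSO as no toxicity.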
DRD3 agonist: agonists of human D3 dopamine receptor; P35462; D3R DiscoveRx beta-arrestin cells, luminescence, 90 min; max activation, %; 410,000 tested, 0.58% active; AID 652048; in the data active means max activation above about 30%; further: 0% is about no effect
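Cells at 1500/well, incubated overnight, then treated with pinned compounds (dopamine as control) for 90 min at 37 degrees C. DiscoveRx reagent added for 30 - 60 minutes at room temperature; luminescence read.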
S2 tox: reduces viability in counter-screen for ATXN expression inhibitors. Potency, µM (doses to about 56.7 µM), usual class: cytotoxic. S2 cells (HEK-293 line with an ATXN2-luciferase reporter) viability, CellTiter-Fluor protease fluorescence, 24 h. 400,000 tested, 0.49% active; further: potency means the concentration at half of the fitted maximal effect; nearly all actives have a fitted effect of over 40% in size
* = called active by the depositor; i = inactive; ? = inconclusive; nt = no result given; ! = not active in a repeat; [ ] = another dose, or the depositor's remark. Most compounds without a hit are left out; they make up all but 4.7% or so of the library. Unless noted, the call rests on the fitted dose curve; in most records, active means well fitted curve in the direction sought with a large enough effect; inconclusive means small, poorly fitted or top-dose-only effect, or another doubt; inactive means no such curve, though single readings can be large; an effect the other way counts as inactive or inconclusive.

SMILES	TGFb SMAD3 inh	ATXN2 expr inh	DRD3 antagonist	HepG2 tox	DRD3 agonist	S2 tox
N#CC1c2ccccc2-n2nncc2CN1Cc1cc(Cl)cc(Cl)c1 (stereo not given)	?	4.47µM*	-109.3*	10µM*	-45.5	3.55µM*
C=C1C=C(C(F)F)n2ncc(C(=O)NCc3ccccc3F)c2N1	-4.1%	nt	nt	-7.8%	nt	nt
CC(C)=CCN1CC[C@@]2(C)c3cc(O)ccc3C[C@@H]1[C@@H]2C	nt	?	nt	nt	-23.8	?
COc1ccccc1N=c1scc(-c2ccc(S(=O)(=O)N3CCCC3)cc2)n1C	?	nt	nt	-22.6%	16.9	nt
CCc1ccc(CNCCc2c[nH]c3ccccc23)cc1	?	nt	?	-86.5%	-19.4	i
CN(C)CCCNCC(=O)Nc1ccc(Cl)cc1C(=O)c1ccccc1	9.8%	-13.2%[11.3 µM]	0.4	-15.3%	2.2	i
Cc1ccc(CN2C3CCCC2CC(NC(=S)NCc2ccccc2)C3)cc1 (stereo not given)	-21.8%	-20.0%	-94.3*	-24.1%	-18.9	?
COc1ccccc1N1CCN(CCc2c[nH]c3cc4c(cc23)OCO4)CC1	0.0%	-19.0%	-79.2*	7.7%	-26.5	?
CN1CCN(C2=Nc3cc(Cl)ccc3Nc3ccccc32)CC1	14.3%	?	-80.9*	-19.0%	nt	?
O=C(c1ccc(Cl)cc1)C1CCCN(Cc2ccc3c(c2)OCCO3)C1 (stereo not given)	-0.4%	?	-27.8	5.6%	-25.5	i
CN(C)c1ccc(CNC(=O)Cn2c(=O)oc3cc(S(=O)(=O)N4CCCCCC4)ccc32)cc1	?	nt	nt	-34.7%	1.3	nt
COc1ccc(Cl)cc1C(=O)C1CCCN(CCO)C1 (stereo not given)	-1.0%	-6.4%	-50.0*	-20.1%	-26.7	?
O=c1[nH]c2ccccc2n1C1CCN(C(c2cc3ccccc3o2)c2nnnn2Cc2ccccc2)CC1 (stereo not given)	?	20µM*	78.2	6.0%	2.6	nt
O=[N+]([O-])c1ccc(Sc2nc3ccccc3o2)c([N+](=O)[O-])c1	?	?	-20.7	12.6µM*	-25.3	nt
COc1cc2c3cc1Oc1c(OC)c(OC)cc4c1[C@H](Cc1ccc(cc1)Oc1cc(ccc1O)C[C@H]3N(C)CC2)N(C)CC4	?	-11.1%	0.0	-51.4%	-2.6	14.1µM*
COc1ccc(CN2Cc3cnnn3-c3ccccc3C2C#N)cc1 (stereo not given)	?	?	-77.6*	11.2µM*	-34.0	nt
C=CC(=O)NCNC(=O)C=C	9.2%	-0.6%	-75.8*	-0.3%	-88.1	i
COc1cc2c3cc1Oc1cc(ccc1O)C[C@@H]1c4c(cc(OC)c(O)c4Oc4ccc(cc4)C[C@H]3N(C)CC2)CCN1C	0.8%	?	0.0	-5.4%	0.0	3.98µM*
CCN1CCN(P2(=O)C=C(c3ccccc3)OC(c3ccccc3)=C2)CC1	17.1%	-21.3%	-81.3*	-32.2%	-31.9	i
CC1(C)N([O])C(c2ccc(C(=O)O)cc2)=[N+]([O-])C1(C)C	2.0%	nt	nt	4.5%	nt	nt
C=CCn1c(O)c(C(C)=NCc2cc(OC)cc(OC)c2)c(=O)[nH]c1=O	-10.2%	?	9.4	7.08µM*	-2.6	i
COc1ccc(CCNCc2ccncc2)cc1OC	12.2%	-0.7%	-11.4	-7.2%	-7.4	i
O=c1[nH]c(=O)n(C2CCCCCC2)c(O)c1C=NCCCN1CCOCC1	7.7%	2.9%	-61.4*	6.3%	-5.7	i
COc1cc2c(cc1O)[C@@H]1Cc3ccc(OC)c(O)c3CN1CC2	-14.7%	-21.8%	-99.6*	-18.2%	-89.3	i
O=[N+]([O-])c1ccc(C(c2ccc([N+](=O)[O-])cc2)c2ccc([N+](=O)[O-])cc2)cc1	?	31.6µM*	3.5	-20.6%	6.0	?
SMILES	TGFb SMAD3 inh	ATXN2 expr inh	DRD3 antagonist	HepG2 tox	DRD3 agonist	S2 tox
CCOC(=O)[C@]12Cc3cc(Cl)ccc3[C@H]1N(C1CCCCC1)C(=O)c1ccccc12	nt	3.16µM*	-79.7*	nt	-9.5	3.55µM*
NCC(=O)c1cccc([N+](=O)[O-])c1	?	nt	nt	0.7%	nt	nt
O=C(Cn1c(=O)oc2cc(S(=O)(=O)NCc3ccccc3)ccc21)NCc1ccccc1Cl	?	nt	nt	-64.0%	3.0	nt
CCOC(=O)[C@]12Cc3c(cc(OC)c(OC)c3OC)[C@H]1N(C(C)C)C(=O)c1cc(OC)ccc12	nt	17.8µM*	2.2	nt	0.2	14.1µM*
C[C@]12CC[C@H]3[C@@H](CCC4=CC(=O)CC[C@@]43C)[C@@H]1CC[C@@H]2C(=O)O	nt	7.3%	nt	nt	nt	i
Oc1ccc([C@H]2CNCc3c2ccc(O)c3O)cc1O	nt	-20.5%	nt	nt	9.6	?
CC(C)(O)[C@@H]1[C@H]2OC(=O)[C@@H]1[C@]1(O)C[C@H]3O[C@]34C(=O)O[C@H]2[C@]14C	nt	nt	nt	nt	-1.7	nt
C[C@H](CO)N1C[C@H](C)[C@@H](CN(C)C(=O)c2ccc3c(c2)OCO3)Oc2cc(/C=C/c3ccccc3)ccc2S1(=O)=O	-14.6%	?	-20.0	-29.9%	-7.5	?
CN1Cc2cnnn2-c2ccccc2C1C#N (stereo not given)	1.7%	-2.2%	6.6	-11.7%	7.4	?
CCCCn1nnnc1C(c1cccs1)N1CCC2(CC1)C(=O)NCN2c1ccccc1 (stereo not given)	?	-10.3%	-52.2*	5.4%	-10.2	nt
COc1ccc(CC(N)c2csc(NC(=O)Nc3ccccc3Oc3ccccc3)n2)cc1 (stereo not given)	?	?	36.1	10µM*	4.8	nt
Cn1c(=O)oc2cc(S(=O)(=O)N3CCCC(C(=O)N4CCN(c5cccc(Cl)c5)CC4)C3)ccc21 (stereo not given)	?	-15.9%	nt	1.4%	10.6	?
ClCCN(CCCl)c1ccc(-n2cnc3c(Cl)ncnc32)cc1	4.1%	15.8µM*	-20.6	1.8%	-7.0	nt
CCOC(=O)[C@]12Cc3c(cc(OC)c(OC)c3OC)[C@H]1N(C)C(=O)c1ccccc12	nt	0.5%	-62.9*	nt	-3.9	?
C[n+]1c(-c2ccccc2)c2cc(N)ccc2c2ccc(N)cc21	4.47µM*	7.08µM*	3.7	-16.7%	-1.5	15.8µM*
COc1cccc(C(c2nnnn2Cc2ccccc2)N2CCC(n3c(=O)[nH]c4ccccc43)CC2)c1OC (stereo not given)	?	?	39.9	-50.8%	-2.1	?
O=C1NC[C@H](CCCCN2C[C@@H](Cc3ccccc3)N(CCC3CCCCC3)C(=O)C2=O)N(CCC2CCCCC2)C1=O	nt	13.9%	-15.1	nt	-6.6	i
CCCCCCOc1ccc(CN2CCN(C)CC2)cc1	39.2%	?	-16.6	-47.2%	-18.8	i
